Compound activity (PubChem)
Compounds with a hit are over-represented: about 4.8% of the library has one in this group of screens.
ATXN2 expr inh – reduces ATXN2 reporter expression in HEK-293 cells; Potency, µM (highest dose often 57 µM), inactives show at the top dose activity change, negative = inhibition, hits mostly inhibitors; 0.72% of 360,000 active; HEK-293 ATXN2-luciferase reporter, luminescence, 24 h; also: potency is read from the fitted curve at half-maximal effect; % is scaled to controls: 0 for no effect and ±100 for the full control effect; nearly all actives have a fitted effect of over 55% in size
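qHTS (up to 57 uM final) was run with 24 h compound exposure of reporter cells at 37 °C. Each well was multiplexed: SteadyGlo luminescence measured ATXN2-luciferase expression after a fluorogenic Gly-Phe-AFC viability readout (25 uM final).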
USP1-UAF1 inh – USP1/UAF1 (human) deubiquitinase inhibition; recombinant USP1/UAF1, Ub-Rhodamine cleavage fluorescence; Potency, µM (top dose mostly 57.1 µM), inactives show at the top dose activity change, negative = inhibition, actives largely listed as inhibitors; 0.23% of 390,000 active; AID 743255; also: potency is read from the fitted curve at half-maximal effect; % is scaled to controls: 0 for no effect and ±100 for the full control effect; nearly all actives have a fitted effect of over 60% in size
Target sequence (O94782 whole entry, looked up): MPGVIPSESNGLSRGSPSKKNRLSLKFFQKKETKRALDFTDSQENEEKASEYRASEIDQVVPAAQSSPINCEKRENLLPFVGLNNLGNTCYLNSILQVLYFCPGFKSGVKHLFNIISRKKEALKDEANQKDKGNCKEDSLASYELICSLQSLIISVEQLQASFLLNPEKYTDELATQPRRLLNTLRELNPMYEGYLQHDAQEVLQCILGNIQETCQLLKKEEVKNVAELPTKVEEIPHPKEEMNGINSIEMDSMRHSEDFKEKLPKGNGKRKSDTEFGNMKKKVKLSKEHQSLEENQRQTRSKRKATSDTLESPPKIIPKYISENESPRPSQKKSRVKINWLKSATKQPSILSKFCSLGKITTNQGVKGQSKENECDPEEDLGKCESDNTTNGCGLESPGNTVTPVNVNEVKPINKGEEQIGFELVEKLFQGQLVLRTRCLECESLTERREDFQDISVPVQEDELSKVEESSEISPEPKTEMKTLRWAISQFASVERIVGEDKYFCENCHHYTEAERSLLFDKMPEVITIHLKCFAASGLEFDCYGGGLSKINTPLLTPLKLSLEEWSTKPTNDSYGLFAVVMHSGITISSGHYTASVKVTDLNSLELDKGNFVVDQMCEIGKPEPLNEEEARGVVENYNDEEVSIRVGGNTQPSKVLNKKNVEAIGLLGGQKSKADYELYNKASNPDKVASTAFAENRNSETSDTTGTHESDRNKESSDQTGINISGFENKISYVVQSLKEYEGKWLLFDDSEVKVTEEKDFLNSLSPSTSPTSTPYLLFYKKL
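1 nM enzyme complex + cpd, 15 min RT; start with Ub-Rho 150nM final; kinetic fluorescence ex 480/em 540, 6 reads q60 s. Buffer 50mM HEPES pH 7.8, 0.5mM EDTA, 0.1 mg/ml BSA, 1mM TCEP, 0.01% Tween-20.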
USP2a inh – blocks human ubiquitin-specific protease USP2a | O75604 | USP2 core, Ub-CHOP2 coupled fluorogenic reporter, 485/531 | AID 463254 | 0.01% of 330,000 active | Potency, µM (top dose mostly 38.3 µM), for inactives: top-dose activity change, negative = inhibition, actives largely listed as inhibitors;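 also: potency is read from the fitted curve at half-maximal effect; plate controls were DMSO wells for no effect and full inhibition by NEM control for full effect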
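Cell-free coupled assay: 10nM USP2 core preincubated 30min RT with compound in Tris-HCl pH 8.0/CaCl2/CHAPS buffer, then 25nM Ub-CHOP2 and 25nM reporter substrate; fluorescence (Ex 485/Em 531) read after 60min RT, normalized to NEM inhibition, concentration-response curves fitted.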
S2 tox – reduces viability in counter-screen for ATXN expression inhibitors | S2 cells (HEK-293 line with an ATXN2-luciferase reporter) viability, CellTiter-Fluor protease fluorescence, 24 h | Potency, µM (series often up to 56.7 µM), most hits filed as cytotoxic | 0.49% of 400,000 active | AID 651635; also: potency is read from the fitted curve at half-maximal effect; nearly all actives have a fitted effect of over 40% in size
IL1B secr inh – blocks inflammasome-driven IL-1 beta release. THP-1 LPS/ATP IL-1B secretion, AlphaLISA, 16 h; hits give low values. activity change, % at 57.5 µM. 4.7% of 360,000 active. AID 743279; in the data active = activity change below about -50%; inconclusive = mostly about -30% to -49%; also: % is scaled to controls: 0 for no effect and ±100 for the full control effect
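Secreted IL-1B measured by AlphaLISA bead assay after 16 h compound exposure of THP-1 cells; compounds (final up to 57.5 uM) added 1 h before LPS (250 ng/mL) and ATP (1.25 mM) stimulation; lower signal means less secretion.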
* hit, by the source's call; i = inactive; ? = inconclusive; · = no result shown; [ ] = dose if it differs, or a comment. Unless noted, calls follow the shape of the dose curve; as a rule, active = well fitted curve in the direction sought with a large enough effect; inconclusive = small, poorly fitted or top-dose-only effect, or another doubt; inactive = no such curve, though single readings can be large; an effect the other way counts as inactive or inconclusive.

SMILES	ATXN2 expr inh	USP1-UAF1 inh	USP2a inh	S2 tox	IL1B secr inh
COC(=O)CCC(=O)OC1(C)C(=O)C2=CN(C3CCCC3)C(c3ccc(OC)cc3)=CC2=C(Br)C1=O (stereo not drawn)	2%	25µM*	13%	?	24
COc1cc(NC(=O)CSc2c3c(nc4ccccc24)CCC3)cc(OC)c1OC	1%	9%	0%	i	-60*
COc1ccc(CN(C(=O)c2ccc3c(c2)OCCO3)C(C(=O)NC2CCCCC2)c2ccc3ncccc3c2)cc1 (stereo not drawn)	1%	-20%	1%	i	13
COc1ccc(C(=O)N/N=C(\c2ccccc2)c2ccccn2)cc1	3.2µM*	-10%	-6%	10µM*	-23
Cc1[nH]nc2c1C(C(C)c1ccccc1)C(C#N)=C(N)O2 (stereo not drawn)	-10%[11.3 µM]	-23%	1%	i	-86*
CCc1nc2c(OCc3ccc(C(F)(F)F)cc3)cccn2c1N(C)C(C)=O	-15%	·	·	i	-9
OC[C@H]1O[C@@H](Oc2ccc(O)cc2)[C@H](O)[C@@H](O)[C@H]1O	9%	·	·	·	·
COc1cc(C2=NC(CO)(CO)CO2)cc(OC)c1OC	-8%	-26%	-4%	i	-72*
COCCNC(=O)c1ccc2c(c1)NC(=O)C(CS(=O)(=O)Cc1ccc(F)cc1Cl)N2 (stereo not drawn)	·	-22%	·	·	·
CCC1CN(CCC(=O)N2CCN(c3ncccn3)CC2)Cc2cc(OC)ccc2O1 (stereo not drawn)	·	·	·	i	·
Fc1ccc(NC(=S)NNc2ncc(C(F)(F)F)cc2Cl)c(F)c1	14µM*	?	0%	i	-10
COc1ccc(-n2c(CCC(=O)O)ccc2-c2ccc(F)cc2)c(OC)c1	7%	-22%	-1%	i	13
Cc1ccc(C(=O)OCC(=O)Nc2ccccc2)cc1NC(=O)c1ccco1	15%	-2%	2%	i	15
Cc1cc(C)c2cc(CN(CCO)C(=O)Nc3ccc(Cl)cc3)c(=O)[nH]c2c1	-10%	-22%	0%	?	-58*
O=C(Nc1cccc2c1CCCC2)c1ccc(Cl)c([N+](=O)[O-])c1	-8%	-8%	4%	i	-73*
O=C(C1CCCN(c2ncnc3c2nc2n3CCCCC2)C1)N1CCN(c2ccccc2)CC1 (stereo not drawn)	·	-20%	0%	i	11
Cc1ccc(-n2c(SCC(=O)N3CCCc4ccccc43)nnc2-c2cccnc2)c(C)c1	-13%[11.3 µM]	?	3%	i	20
CCCNCc1cc(Br)ccc1OCC(=O)NCCc1ccccc1	0%	-20%	2%	?	-52*
O=C(N/N=C/c1cccc(Br)c1)c1ccc(Cn2cc(Br)cn2)o1	-10%	-6%	6%	i	-73*
COc1ccc(C(=O)CSc2nnc(-c3cc4ccccc4cc3O)n2Cc2ccco2)cc1	-16%	-8%	-19%	i	-67*
COc1ccc2nc(NC(=O)CCc3cc(OC)c(OC)c(OC)c3)sc2c1	-21%	-6%	3%	i	-63*
CN1CCc2c(sc(NC(=O)c3ccco3)c2C(N)=O)C1	11%	-11%	4%	i	0
CC(=O)Nc1cccc(-c2ccnc3c2CC(C)(C(=O)NCc2ccc(F)c(F)c2)O3)c1 (stereo not drawn)	-18%	·	·	?	82
O=C(OCc1nnc(-c2ccc(Cl)cc2)o1)c1ccc(O)cc1	-16%[11.3 µM]	-10%	0%	i	35
N#Cc1c(-c2ccc3c(c2)OCO3)csc1N	0%	-6%	2%	?	-60*
SMILES	ATXN2 expr inh	USP1-UAF1 inh	USP2a inh	S2 tox	IL1B secr inh
CCOC(=O)CSc1nnc(NC(=O)c2ccc3c(c2)OCO3)s1	-19%	-7%	3%	i	-5
CN(Cc1cccs1)c1nc(-c2cccnc2)nc2ccccc12	-24%	-16%	-1%	·	-92*
COc1ccc(CCNCC(O)Cn2c3ccccc3c3ccccc32)cc1OC (stereo not drawn)	?	-19%	1%	?	-55*
O=C(Nc1cc(F)ccc1F)C1CCCN(c2ncnc3c2nc2n3CCCCC2)C1 (stereo not drawn)	·	-9%	0%	?	16
O=C(OCc1ccccc1)N1Cc2ccnnc2CC1c1ccccc1Br (stereo not drawn)	-13%	·	·	i	-8
Cc1c(NC(=O)CSc2ccc3ccccc3n2)c(=O)n(-c2ccccc2)n1C	3%	-27%	1%	i	-30
CN1CCN(C2=NC(=O)/C(=C/c3cn[nH]c3-c3ccccc3)S2)CC1	·	-18%	1%	i	?
COc1cc(C(=O)Nc2ccc3nc(SCc4ccccc4)sc3c2)cc(OC)c1OC	-1%	-25%	·	?	·
Cc1ccc(Cl)cc1-n1ncc2c(Nc3ccc4c(c3)OCCO4)ncnc21	23%	-15%	·	i	·
O=C(CNc1ccc(C(F)(F)F)cc1)Nc1cccc(S(=O)(=O)N2CCCC2)c1	-36%	-6%	0%	i	26
CC(C=CC(=O)NO)=C[C@@H](C)C(=O)c1ccc(N(C)C)cc1	167%	·	·	·	·
CCCS(=O)(=O)NCc1c(C)ncc2c1CCN(C(=O)c1cccc(-c3ccccc3F)c1)C2	·	·	·	i	·
O=C(CCl)N1CCN2C(=O)c3ccccc3C12c1ccc(Cl)cc1 (stereo not drawn)	?	-25%	-1%	·	-95*
O=C1CC(Sc2ncccn2)C(=O)N1c1ccccc1C(F)(F)F (stereo not drawn)	2%	-1%	1%	i	-80*
O=C(CCl)c1ccc2c(c1)CCN2C(=O)C1CCCCC1	8%[11.3 µM]	-16%	-1%	?	-103*
CC(C)Nc1nc(Cl)nc(N(C#N)CN2C(=O)c3ccccc3C2=O)n1	?	-3%	-1%	?	-99*
COc1cc(CNC(C)C23CC4CC(CC(C4)C2)C3)cc(OC)c1OC (stereo not drawn)	-9%	-3%	0%	i	-20
CCN(CC)S(=O)(=O)c1ccc(N2CCCC2)c(NC(=O)Cc2c(F)cccc2Cl)c1	2%	-24%	-1%	i	6
CC1=C[C@@H](C)[C@@H](c2ccc(C(F)(F)F)cc2)OC1=O	-12%	-20%	-9%	i	9
COc1cc2c(cc1OC)C(C)N(C(=O)c1cc3c(C)cc(C)cc3[nH]1)CC2 (stereo not drawn)	?	-28%	-1%	?	-81*
COc1ccc(NC(=O)COC(=O)C2CCN(S(=O)(=O)c3ccccc3)CC2)cc1Cl	5%	-7%	1%	i	6
CCOC(=O)C1(Cc2cccc(OC)c2)CCN(C/C=C/c2ccc(OC)cc2)CC1	?	0%	10%	?	-171*
Cc1cc(NC(=O)Nc2ccccc2F)ccc1Br	35%	-8%	-1%	i	-50*
